SMILES strings stand for the structures. Inconclusive results are not listed. A call without a number means that no potency is given here. Active and inactive are the calls of the source. Calls come from the whole dose curve; as a rule, active = well fitted activation curve with a large enough effect; inconclusive = small, poorly fitted or top-dose-only effect; inactive = flat fitted curve, though single readings scatter.

Results on 39 molecules are retold here after PubChem BioAssay AID720519 (National Center for Advancing Translational Sciences (NCATS), 2013).
Potency is the fitted concentration of half-maximal effect.

The nature of the assay: qHTS for Inhibitors of Cell Surface uPA Generation: Confirmatory Assay for Cherry-picked Compounds. Conditions: cell surface uPA activity generation, qHTS confirmation; series mostly up to 115 µM. The essentials: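 RAW 264.7 cells at 4000/well, incubated overnight, then treated with compounds. After 24 h at 37 C, viability was read by ATPlite luminescence. An increase in signal indicates blocked uPA-dependent LF entry.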
A general note: In qHTS, concentration-response curves come from the screen itself.
As to `Cc1ccc(CC2CC(=O)N(c3cc(C)ccc3C)C2=O)cc1` (centres undefined), the Potency result is “inactive”.

As to `C=CC1=C(C(=O)O)N2C(=O)[C@@H](NC(=O)/C(=N\O)c3csc(N)n3)[C@H]2SC1` (stereo in doubt), the Potency entry is “inactive”. In the case of `CCOC(=O)C1CCN(S(=O)(=O)c2c[nH]c(=O)[nH]c2=O)CC1`, the Potency result is “inactive”. With `O=[N+]([O-])c1cccc2c(N3CCOCC3)ccnc12`, the Potency result is “inactive”. Take `CCNC(=S)NNC(=O)C(c1ccccc1)c1ccccc1`: the Potency result was “inactive”. For `CCCCOc1ccc(S(=O)(=O)N2CCCCC2)cc1`, the Potency entry was “inactive”. Regarding `O=C(N/N=C/c1cccnc1)c1ccccc1[N+](=O)[O-]`, the Potency entry is “inactive”. For the molecule `Cc1cc2[nH]c(=O)c(=O)[nH]c2cc1S(=O)(=O)NC1CCC(C)CC1` (centres undefined), the Potency result is “inactive”. Turning to `O=C(c1cccc(F)c1)N1CCN(Cc2cccc(Br)c2)CC1`, the Potency entry was “inactive”. `CC(C)(C)OC(=O)C[C@@H]1C/C=C\C[C@@H](CC(=O)N(CCO)Cc2ccccc2)C(=O)N[C@H](Cc2c[nH]c3ccccc23)COC1=O`: the Potency entry was “inactive”. The result for `Cc1cccc(NC(=O)C2CCCN(S(=O)(=O)c3cccc4cccnc34)C2)c1` (centres undefined) reads “inactive”; that for `COc1ccc(C(c2sc3nc(C)nn3c2O)N2CCC(C(N)=O)CC2)cc1OC` (centres undefined), “inactive”. For `O=C(Nn1cnnc1)c1ccc(Cl)c(Cl)c1` the value was “inactive”; for `CCN(C(=O)CSc1ncnc2sccc12)c1c(N)n(Cc2ccccc2)c(=O)[nH]c1=O`, “inactive”. `COc1ccccc1-c1ccc(SCC(=O)NCCc2ccccc2)nn1`: the Potency entry was “inactive”. Regarding `C=CCOC(=O)C1=C[C@H](c2ccc(C(F)(F)F)cc2)[C@@H](CCCO)[C@H](OCC)O1`, the Potency entry is “inactive”. As for `O=C(c1ccc(NC(=S)NCc2ccc(Cl)cc2)cc1)N1CCCCC1`, the Potency entry was “inactive”.

For the molecule `COc1ccccc1CNC(=O)CCCn1nc(C)c2c(C)n(-c3ccccc3)nc2c1=O`, the Potency result was “inactive”. For `CN(C)S(=O)(=O)c1ccc(NC(=O)COC(=O)CC2CC3CCC2C3)cc1` (centres undefined) the value was “inactive”; for `COc1ccccc1CN1CC(C(=O)NCc2cccc(C)n2)CCC1=O` (centres undefined), “inactive”. For the molecule `CN1CCN(c2ccc(S(=O)(=O)N3CCOCC3)cc2NC(=O)CSCc2ccccc2)CC1`, the Potency result was “inactive”. Consider `COc1ccc(-c2cc3nc(C)cc(-c4ccc(OC)cc4)n3n2)cc1`, for which the Potency result was “inactive”. `O=C(c1cc(COc2ccc(F)cc2Cl)on1)N1CCCCCC1`: the Potency entry was “inactive”. On to `O=C(NNC(=O)c1cccc(-n2cccc2)c1)c1ccc(F)cc1`, for which the Potency entry was “inactive”. `Cc1cc(COc2ccccc2)oc1C(=O)O`: the Potency result is “inactive”. Regarding `CCCCN(CC(=O)Nc1cccc(S(=O)(=O)N2CCCC2)c1)Cc1nc2ccccc2c(=O)[nH]1`, the Potency entry was “inactive”. As to `CC/C(=N\Nc1ccccc1[N+](=O)[O-])c1ccc(O)cc1`, the Potency entry was “inactive”. Turning to `CCN(c1ccc(OC)cc1)S(=O)(=O)c1ccc2c(c1)NC(=O)CS2`, the Potency result is “inactive”. On to `CN(C(=O)c1ccccc1C(=O)OCC(=O)NCc1ccccc1)C1CCCCC1`, for which the Potency entry is “inactive”. Take `COc1ccc(/C(N)=N/OC(=O)Cc2ccccc2OC)cc1`: the Potency entry was “inactive”. For `COc1ccc(C(=O)NCC(=O)N/N=C/c2c(C)[nH]c3ccccc23)cc1` the value was “inactive”. On to `CCN(CC)CC(=O)Nc1sc2c(c1C(=O)c1ccccc1OC)CCC2`, for which the Potency is 10.4 µM (active). The result for `O=C(NCCCN1CCCC1=O)c1cccc(Oc2ccccc2)c1` reads “inactive”. The result for `CCN(c1ccccc1)S(=O)(=O)c1ccc(NC(=O)c2ccco2)cc1` reads “inactive”; that for `Cn1cc(SCC(=O)Nc2nccs2)c2ccccc21`, “inactive”; that for `CCc1cc(CC)c(/C=N/NC(N)=O)c(CC)c1`, “inactive”. Regarding `Cc1noc(C)c1COc1ccc(C(=O)N2CCN(S(=O)(=O)c3ccc(Cl)cc3)CC2)cc1`, the Potency result was “inactive”. As to `COc1ccc(N2CCN(C(=O)COc3ccc4c(C)c(C)c(=O)oc4c3C)CC2)cc1`, the Potency result was “inactive”.

Turning to `CCCc1nn2c(=O)cc(CSCC(=O)Nc3ccccc3)nc2s1`, the Potency entry was “inactive”.
